Assay results published in PubChem BioAssay (NCI).
The panel holds about 79,000 compounds, 15% with a hit somewhere; the sample as a whole holds those more often. Values without a mark were called inactive. Calls of active or inactive are those of the source. Rule as the data show it: active = growth inhibition above about 70%; inactive = the rest.

Key:
[1] = NCI Yeast Anticancer Drug Screen. Data for the rad50 strain (AID 155);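 also: 0% = growth of vehicle-only cultures of the same strain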; settings: S. cerevisiae rad50 strain growth inhibition, hits give high values
Method in brief: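 Cells are treated with compound, grown, and their growth is then scored against vehicle-only cultures of the same repair-deficient yeast strain.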

[2] = NCI Yeast Anticancer Drug Screen. Data for the mec2-1 strain (AID 157); settings: S. cerevisiae mec2-1 strain, hits give high values
Method in brief: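 Using mec2-1 yeast: add compound, measure growth, express inhibition versus vehicle-treated cultures.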

[3] = NCI Yeast Anticancer Drug Screen. Data for the sgs1 mgt1 strain (AID 161);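 also: 0% = growth of cultures given vehicle only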; settings: S. cerevisiae sgs1 mgt1 strain, hits give high values
Method in brief: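 Yeast cells carrying a defined DNA-repair defect were exposed to test compounds. Growth inhibition was measured relative to vehicle-treated controls.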

[4] = NCI Yeast Anticancer Drug Screen. Data for the cln2 rad14 strain (AID 165);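 also: 0% = growth equal to vehicle treated cultures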; settings: S. cerevisiae cln2 rad14 strain, hits give high values
Method in brief: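 Yeast strain cln2 rad14, bearing defects in cell cycle control and DNA repair, serves as the test system; values reflect growth inhibition compared with vehicle.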

[5] = NCI Yeast Anticancer Drug Screen. Data for the bub3 strain (AID 167); settings: S. cerevisiae bub3 mutant strain, hits give high values
Method in brief: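 Part of a panel of yeast mutants defective in DNA damage repair or cell cycle regulation. Each strain is grown with compound, and inhibition is calculated relative to solvent-treated cultures.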

[6] = NCI Yeast Anticancer Drug Screen. Data for the mlh1 rad18 strain (AID 175); settings: S. cerevisiae mlh1 rad18 strain growth inhibition, hits give high values
Method in brief: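 Steps: expose repair-defective yeast to compound; measure growth; express inhibition against vehicle-treated controls.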

[7] = at 5.0 µM (retest, dose inferred, filed as 0.5)
[8] = at 50.0 µM (retest, dose inferred, filed as 5.0)

Row | Structure (SMILES) | growth inhibition [1, 7] [%] | growth inhibition [1, 8] | growth inhibition ([1]; at 50.0 µM) | growth inhibition [2, 7] [%] | growth inhibition [2, 8] | growth inhibition ([2]; at 50.0 µM) | growth inhibition [3, 7] [%] | growth inhibition [3, 8] | growth inhibition ([3]; at 50.0 µM) | growth inhibition [4, 7] [%] | growth inhibition [4, 8] | growth inhibition ([4]; at 50.0 µM) | growth inhibition [5, 7] [%] | growth inhibition [5, 8] | growth inhibition ([5]; at 50.0 µM) | growth inhibition [6, 7] | growth inhibition [6, 8] | growth inhibition ([6]; at 50.0 µM)
1 | c1ccc2c(c1)cc(C1NCCc3[nH]cnc31)c1ccccc12 (stereo not given) | 13 | 80% (active) | 47% | -4 | 83% (active) | 1.5% | 16 | 82% (active) | -15.3% | 26 | 71% (active) | 30.4% | 13 | 96% (active) | 11.1% | -21% | 97% (active) | 61.9%
2 | Cn1c2nc(-[n+]3ccc(-c4ccccc4)cc3)nc-2c([O-])n(C)c1=O | 3 | 3% | -7.35% | -3 | 8% | 2.95% | 1 | -4% | 9.9% | -3 | 1% | 72.3% (active) | -1 | -3% | -2% | -1% | 16% | -7.5%
3 | Cc1cccc[c]1[Sn]([Cl])([O][Sn]([Cl])([c]1ccccc1C)[c]1ccccc1C)[c]1ccccc1C | 61 | 97% (active) | 88.3% (active) | 46 | 98% (active) | 90.8% (active) | 40 | 98% (active) | 89% (active) | 20 | 96% (active) | 88.3% (active) | 42 | 98% (active) | 88.2% (active) | 85% (active) | 96% (active) | 89.5% (active)
4 | O=c1c2c3ccccc3[nH]c2c2cccc3c2n1CCC3 | 4 | 92% (active) | 88.7% (active) | 5 | 88% (active) | 90% (active) | 13 | 89% (active) | 88.2% (active) | -1 | 69% | 83.5% (active) | 11 | 96% (active) | 89.3% (active) | 13% | 94% (active) | 88.8% (active)
5 | CCCCCCCCCCOC(=O)Nc1ccc(C)c(NC(=O)OCCCCCCCCCC)c1 | 0 | 1% | 27.4% | 1 | -3% | 13.4% | 3 | -13% | 16.8% | 2 | -13% | 23.1% | 0 | -1% | 55.2% | -1% | -3% | 24.6%
6 | CCCCCCCCCCCCCC(=O)CC(=O)c1c(O)cccc1O | 2 | -7% | -9.1% | -3 | -1% | -5.8% | 7 | -13% | -3.9% | 10 | 12% | -64.6% | -11 | -5% | 7% | 35% | 17% | 17.1%
7 | COC(=O)c1ccccc1NC(=S)NN(C)C | 13 | 20% | -0.25% | 7 | 17% | -14.3% | -5 | 16% | -8.9% | 9 | 11% | 18.2% | -20 | 36% | 3.85% | 16% | 28% | -2%
8 | CN(C)Cc1ccc(C(C)(C)C)cc1-c1cc(C(C)(C)C)ccc1CN(C)C | 7 | 3% | 1.6% | 7 | -4% | 1.8% | -10 | 2% | -32.4% | 26 | -17% | -40.5% | -27 | -16% | -30.8% | -6% | -9% | 11.9%
9 | CCc1ccccc1NC(=O)C(=O)C(C#N)c1c(Cl)cccc1Cl (stereo not given) | -8 | -2% | -26.7% | 2 | 1% | 8.8% | -17 | -33% | 20.7% | -6 | 4% | -28.7% | 1 | 0% | 12.2% | 0% | -1% | 14.7%
10 | CCOC(=O)c1[nH]cc(C)c1-c1ccc2c(-c3ccccc3)nc3ccccc3n12 | 5 | 65% | 44.8% | 7 | 61% | 64.2% | 3 | 70% (active) | 60.4% | 12 | 81% (active) | 38.8% | 9 | 79% (active) | 40.6% | 12% | 73% (active) | 69%
11 | CC(=O)Oc1c([N+](=O)[O-])cc(-c2ccccc2)cc1[N+](=O)[O-] | 18 | 99% (active) | 78.2% (active) | 20 | 100% (active) | 56.1% | 21 | 99% (active) | 66.3% | 9 | 99% (active) | 47.5% | 21 | 99% (active) | 62.1% | 6% | 99% (active) | 84.6% (active)
12 | COc1ccc(-c2cc3ccccc3c(=O)n2Cc2ccccc2)cc1 | 8 | 66% | 78.3% (active) | 11 | 74% (active) | 88.4% (active) | 13 | 73% (active) | 83.7% (active) | 6 | 57% | 74% (active) | 8 | 63% | 89.3% (active) | 11% | 66% | 79.3% (active)
13 | CC12CCc3ccccc3C1=Nc1ccccc12 (stereo not given) | -3 | 78% (active) | 78.7% (active) | 2 | 89% (active) | 73.2% (active) | 8 | 82% (active) | 58.2% | -12 | -20% | -11.1% | 12 | 90% (active) | 88.7% (active) | -3% | 72% (active) | 55.5%
14 | Cc1ccc(C(C)C)c(O)c1N/N=C/c1cc(Cl)ccc1O | 2 | 55% | 73% (active) | 3 | 25% | -0.3% | 1 | 82% (active) | 41.9% | 2 | 26% | -4.05% | 1 | 48% | 58.1% | 2% | 83% (active) | 36.8%
15 | NC(=O)N/N=C1/CC2CCCCC2c2ccccc21 (stereo not given) | 12 | 92% (active) | 67.8% | -4 | 86% (active) | 13% | -2 | 66% | 58% | 0 | 69% | 19.2% | 0 | 94% (active) | 86.2% (active) | -6% | 94% (active) | 23.5%
16 | O=C(Nc1ccc(Br)cc1)c1cc(Br)c(O)c(Br)c1O | 21 | 99% (active) | 58.1% | 9 | 99% (active) | 98.8% (active) | 29 | 99% (active) | 59.9% | -5 | 99% (active) | 92.2% (active) | 11 | 99% (active) | 98.4% (active) | 24% | 99% (active) | 98% (active)
17 | CCCCCCCCCCCCCCCCCCNCCCCCCCCCCCCCCCC | 6 | 3% | 52.7% | -1 | 8% | 38.5% | 5 | 0% | 49.9% | -1 | 2% | 75% (active) | -5 | 3% | 69.2% | 4% | 6% | 45.8%
18 | S=c1[nH]c2c(-c3ccccc3)cccc2s1 | -4 | 74% (active) | 62.1% | -6 | 62% | 76.9% (active) | 12 | 78% (active) | 86.2% (active) | -16 | 41% | 60.5% | -20 | 44% | 53.8% | 1% | 65% | 87.5% (active)
19 | CC(CC(C)[C@H]1CCC2[C@H]3C(CC(=O)[C@@]21C)[C@@]1(C)CCC(O)C[C@H]1C[C@@H]3O)C(=O)O (stereo not given in full) | -1 | 99% (active) | 98.3% (active) | 1 | 99% (active) | 98.5% (active) | -1 | 98% (active) | 98.8% (active) | -4 | 99% (active) | 96.8% (active) | -4 | 98% (active) | 99% (active) | 10% | 99% (active) | 98.2% (active)
20 | Oc1ccc(N=Nc2ccc(Cl)cc2)cc1O | -30 | 98% (active) | 98.4% (active) | -8 | 98% (active) | 98.3% (active) | 8 | 98% (active) | 98.5% (active) | -7 | 97% (active) | 97.7% (active) | -35 | 98% (active) | 97.8% (active) | -7% | 98% (active) | 98.2% (active)
